Integrin act MD: integrin-mediated muscular dystrophy alleviation activation. alpha7betagal myoblasts, beta-gal FDG fluorescence, 48 h. 350,000 compounds, 0.064% hits. Potency, µM (top dose mostly 38.3 µM), for inactives: at the highest dose activation, hits mostly activators. AID 624291; active = well fitted activation curve with a large enough effect; inconclusive = small, poorly fitted or top-dose-only effect; inactive = no such curve, though single readings can be large or run the other way;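 note: potency is the fitted concentration of half-maximal effect; 100% = response of the positive control SU9516; nearly all actives have a fitted effect of over 60% in size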
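alpha7betagal+/- myoblasts (passage 13, 250/well) treated 48 h at 37C with compounds at 1:260 dilution of DMSO stock. Lysed, then beta-galactosidase activity read as FDG fluorescence (ex 480/em 540) after 30 min, with pre-read for autofluorescence.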
D3 antag: blocks the human D3 dopamine receptor. D3R cells, DiscoveRx beta-arrestin luminescence, antagonist mode; hits give low values. max response, negative = inhibition, %. 360,000 compounds, 2.5% hits. P35462. AID 652054; in the data active = max response below about -50%; inconclusive = no clear call, values can overlap the other calls; note: % is set by controls: 0 for no effect and ±100 for the full control effect
Target sequence (P35462 whole entry, looked up): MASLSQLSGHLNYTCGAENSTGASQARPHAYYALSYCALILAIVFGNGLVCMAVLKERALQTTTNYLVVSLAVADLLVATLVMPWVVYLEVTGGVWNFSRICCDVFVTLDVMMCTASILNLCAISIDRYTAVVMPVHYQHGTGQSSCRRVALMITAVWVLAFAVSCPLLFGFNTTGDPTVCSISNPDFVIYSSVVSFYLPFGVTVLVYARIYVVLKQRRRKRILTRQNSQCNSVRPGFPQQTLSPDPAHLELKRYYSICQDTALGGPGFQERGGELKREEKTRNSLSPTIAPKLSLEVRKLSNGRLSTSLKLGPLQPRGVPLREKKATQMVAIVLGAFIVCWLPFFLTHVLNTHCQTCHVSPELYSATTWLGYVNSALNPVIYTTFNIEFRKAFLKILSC
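Cells plated overnight at 1500 cells/well, then exposed to library compounds with dopamine controls for 90 minutes at 37 degrees C. DiscoveRx reagent added for 30–60 minutes at room temperature; luminescence read, quantitative HTS format.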
D3 ag: agonists of human D3 dopamine receptor. P35462. D3R DiscoveRx beta-arrestin cells, luminescence, 90 min. max activation, %. 410,000 compounds, 0.58% hits; in the data active = max activation above about 30%; note: 0% is about no effect
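Agonist-mode cell screen: cells plated at 1500/well and incubated overnight at 37 °C, then exposed to library compounds for 90 min at 37 °C. Detection reagent was added for 30–60 min at room temperature, and luminescence was read.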
Starred values were filed as active, the others as inactive; u = inconclusive; x = no result shown. Rows were chosen to be rich in hits. Some 2.9% of all compounds tested hit in one or more screens of this group.

SMILES	Integrin act MD	D3 antag	D3 ag
Oc1ccccc1N1CCN(Cc2ncc(-c3ccccc3)o2)CC1	-20.5%	-57.9*	-6.0
O=C1C=CC(=O)N1	x	-82.6*	-84.8
CN(C)S(=O)(=O)c1ccc(Cl)c(C(=O)NC2CCN(Cc3ccccc3)C2)c1 (centres undefined)	-10.0%	-58.9*	-13.3
COc1ccc(NC(=O)c2cc(C(C)=O)n3ccccc23)cc1Cl	x	x	4.6
COC(=O)c1c(NC(=O)c2ccc(C(=O)c3ccccc3)cc2)sc2c1CC(C)(C)NC2(C)C	-5.3%	-11.2	0.6
COc1ccc(CCN(C)CC(O)COc2c(C)ccc(C)c2C)cc1OC (centres undefined)	-29.0%	-21.6	-11.9
Nc1nc2c(s1)CCCCCCCCCC2	-21.0%	-12.9	4.5
CC(C)c1ccc(CN2CCC(C(=O)NCc3cccnc3)CC2)cc1	2.2%	-83.4*	-5.2
COCCNC(=O)C1(C)CCCN(C(=O)c2cnc3ccccc3n2)C1 (centres undefined)	x	-5.0	6.5
Cc1cccc(N2CCN(C(=O)c3cn(CC(C)C)c(=O)c4c3c3ccccc3n4C)CC2)c1C	x	x	30.1*
COC(=O)c1cccc(N2CCCC2=O)c1	u	-1.2	0.1
CC1Cc2ccccc2N1C(=O)CN1CCc2ccccc2C1 (centres undefined)	-16.2%	-4.5	-17.4
O=C(CCN1CCN(c2ccccc2)CC1)Nc1nccs1	-20.0%	-64.1*	11.8
c1ccc(OCCCN2CCCC2)cc1	-29.9%	u	-48.9
COc1ccc(CCC(=O)NC2CC(=O)N(c3ccc(C)cc3)C2)cc1 (centres undefined)	x	x	70.8*
CC1CC(C)CN(CCCn2c(=S)[nH]c3ccccc3c2=O)C1 (centres undefined)	39.8%	u	-16.2
COC(=O)C1(C)NC(c2cccs2)C2C(=O)N(c3ccccc3F)C(=O)C21 (centres undefined)	11.8%	13.4	-4.3
CCCn1c2ccccc2c2cnn(CC(=O)NCCOC)c(=O)c21	-10.0%	-15.4	-10.7
N#Cc1c([N+](=O)[O-])cc([N+](=O)[O-])cc1S(=O)(=O)Cc1ccccc1	-56.9%	-102.3*	-13.6
Cc1ccc2nc(/C(C#N)=C\c3ccc(N4CCCCC4)c([N+](=O)[O-])c3)[nH]c2c1	29.6%	-70.2*	-35.8
CN(C)/C=C(\C=O)c1ccc(Cl)cc1Cl	12.8%	10.9	1.7
Fc1ccc(C(c2nnnn2Cc2cccs2)N2CCN(c3ccccc3)CC2)cc1 (centres undefined)	-0.2%	11.5	-3.6
Cc1ccc(S(=O)(=O)N/N=C\c2ccc(C)o2)cc1	21.2%	-11.0	-10.5
O=C(NC1CCCc2ccccc21)C1CCN(S(=O)(=O)c2cccc3nsnc23)CC1 (centres undefined)	17.8%	117.6	-3.2
O=C(Nc1nc2ccccc2n1CCOc1ccc(Cl)cc1)c1ccco1	-59.0%	3.0	-6.9
SMILES	Integrin act MD	D3 antag	D3 ag
O=C(Nc1ccc(F)cc1)c1ccc(CN2CCc3ccccc3C2)cc1	-10.5%	0.0	-8.3
COc1ccc(/C=N/NC(=O)c2cccc(OC(F)(F)C(F)F)c2)c(OC)c1OC	-2.2%	3.4	-8.1
CCN(CC)CCCN(Cc1cc2cc3c(cc2[nH]c1=O)OCO3)C(=S)NC	35.8%	2.5	-4.6
O=C1CC(c2ccccc2)CC(O)=C1C=Nc1ccccc1Cl (centres undefined)	-7.6%	-81.3*	-15.6
CC(=O)N(Cc1ccc(F)cc1)C1=C(NCCc2ccccc2)C(=O)c2ccccc2C1=O	-58.6%	-54.3*	3.8
CC1CCN(S(=O)(=O)c2ccc3c(c2)c(=O)c(C(=O)N2CCCCC2)cn3C)CC1	-31.9%	6.9	34.5*
COC(=O)c1ccc(OCCN2CCCCCC2)cc1	-8.3%	-27.4	-12.7
C1=CCC(CN2CCNCC2)CC1 (centres undefined)	-10.2%	-3.7	1.4
O=C(Nc1ccccc1C(=O)NC1CC1)c1ccc([N+](=O)[O-])o1	-49.3%	-62.6*	2.4
Cc1ccc(-n2c(=O)c3cccnc3n2CC(=O)Nc2cccc(C)c2C)cc1	x	x	-3.7
CCC(C)NCCOCCOc1ccc(Cl)c(C)c1C (centres undefined)	-50.1%	-64.0*	-12.8
O=C(NCCO)c1ccc(Oc2ccc(C(F)(F)F)cc2[N+](=O)[O-])cc1	32.9%	4.1	23.8
CCN(CC)CCOC(=O)c1ccc(NC(=O)/C=C/c2cccs2)cc1	-22.1%	-101.4*	-12.3
CS(=O)(=O)Nc1ccc(-c2cncc3nccn23)cc1	x	13.7	6.5
Cc1ccc2ccc3ccc(C)nc3c2n1	x	25.7	-28.9
O=C1C(Cl)=C(NCCc2ccccc2)C(=O)N1CCc1ccccc1	-6.8%	-8.5	-0.5
COc1cc(Br)cc(/C=C/c2ccc3cccc(O)c3n2)c1O	-63.3%	-13.1	-3.7
CCCCN=Cc1c(C)[nH]n(-c2ccccc2)c1=S	-24.5%	-10.1	-3.6
O=C(CN(C(=O)c1cccc([N+](=O)[O-])c1)C1CCCCC1)Nc1ccc(Cl)c([N+](=O)[O-])c1	-9.0%	-79.1*	-12.3
S=c1nc(-c2cccc(Cl)c2)[nH][nH]1	10.8%	-55.4*	6.5
O=C(c1cn(-c2ccccc2)nc1-c1cccs1)N1CCOCC1	11.3%	-25.0	-8.6
O=[N+]([O-])c1cccc2ccc(/C=C/c3ccc(Cl)cc3)nc12	-23.4%	-17.3	-3.2
Cc1cc(F)ccc1NC(=O)c1cc(S(=O)(=O)N2CCCC2)cn1C	-12.2%	-6.9	-4.2
COc1ccc2nc(Nc3nc(CSc4nnnn4-c4ccccc4)cc(=O)[nH]3)nc(C)c2c1	1.8%	-58.5*	7.0
Cc1ccc(C)c(NC(=S)c2ccc3ccccc3n2)c1	2.6%	9.3	-5.2
SMILES	Integrin act MD	D3 antag	D3 ag
Cc1ccc(-n2nnnc2Sc2nc([N+](=O)[O-])nn2C)cc1	-51.3%	-16.5	4.8
CC1CCN(CC(=O)N2c3ccccc3CC2C)CC1 (centres undefined)	-1.7%	-25.5	-7.5
COc1ccc(NC(=O)CS(=O)CC(=O)Nc2ccc(-n3cnnn3)c(C)c2)cc1 (centres undefined)	7.5%	10.3	-1.9
CC(C)=CCC[C@H](C)CC1Cc2[nH]c(=S)[nH]c(=O)c2C(c2ccc(F)cc2)O1 (some centres undefined)	x	11.1	7.4
CCN(c1ccccc1)S(=O)(=O)c1ccc(OC)c(NC(=O)Cc2ccccc2OC)c1	0.0%	-1.6	-5.7
CCc1nc(-c2cc3ccc(C)cc3[nH]c2=O)no1	-17.0%	32.9	0.8
O=S(=O)(c1ccc(OCC(O)CN2CCc3ccccc3C2)cc1)N1CCOCC1 (centres undefined)	-0.6%	-57.1*	3.5
